From PubChem
M1 PAM parental: nonselective calcium activators in parental CHO-K1 cells, primary screen, counter-screen for M1 PAM project, cell-based, Fluo-8 calcium fluorescence, full deck, 1536-well. ATP EC20; 0% at ATP EC20, 100% at ATP max. activation, % at 3 µM. actives 0.02% (n = 360,000);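 active = activation above the run cutoff, the mean activation of all test compounds plus 3 SD, cut at about 40% in these data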;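 also: peak over basal fluorescence ratio in a 140 s read after ATP addition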
CHO-K1 Ca antag: M1 antagonist counterscreen hit in parental CHO-K1 cells | actives 0.6% (n = 360,000) | inhibition, % at 3 µM | ATP-induced calcium, Fluo-8 fluorescence;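 active = inhibition above a per-plate cutoff, the plate's mean sample inhibition plus 3 SD, cut at about 24% in these data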;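 also: 0% = DMSO plus EC80 ATP and 100% = DMSO alone without ATP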
CHRM1 PAM: human M1 muscarinic receptor positive allosteric modulators, primary screen, CHO-K1 cells, Fluo-8 calcium fluorescence, 1536-well. Muscarinic acetylcholine receptor M1 (Homo sapiens), P11229. CHO-K1 hM1, ACh EC20; 0% = ACh EC20, 100% = maximal ACh. activation, % at 3 µM. actives 0.088% (n = 360,000). AID 588819, 2011; in the data active = activation above about 19%, passing the limit was not always enough
Target sequence (P11229 whole entry, looked up): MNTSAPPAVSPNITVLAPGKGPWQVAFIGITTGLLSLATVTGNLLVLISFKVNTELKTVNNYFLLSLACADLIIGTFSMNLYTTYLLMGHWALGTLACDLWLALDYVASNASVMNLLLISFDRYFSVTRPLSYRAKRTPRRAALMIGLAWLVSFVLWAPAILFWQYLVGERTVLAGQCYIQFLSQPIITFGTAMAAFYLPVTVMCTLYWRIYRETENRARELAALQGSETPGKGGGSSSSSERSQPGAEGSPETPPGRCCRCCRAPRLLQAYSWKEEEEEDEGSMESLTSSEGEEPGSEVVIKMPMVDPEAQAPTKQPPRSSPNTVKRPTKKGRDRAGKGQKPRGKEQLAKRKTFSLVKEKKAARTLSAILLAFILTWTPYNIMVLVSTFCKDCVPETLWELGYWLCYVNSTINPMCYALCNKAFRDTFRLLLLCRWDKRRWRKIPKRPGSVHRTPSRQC
M1 antag: human M1 muscarinic receptor antagonists, primary screen, CHO-K1 cells, Fluo-8 calcium fluorescence, 1536-well. AID 588852, 2011. actives 1.3% (n = 360,000). CHO-K1 hM1, ACh EC80 antagonist. inhibition, % at 3 µM. Muscarinic acetylcholine receptor M1 (Homo sapiens), P11229;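 active = percent inhibition above its own plate's cutoff, namely the mean of that plate's compound wells plus 3 SD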;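 also: peak over basal fluorescence ratio during 140 s after agonist addition; 0% = ACh EC80 plus DMSO and 100% = DMSO alone without agonist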
CHO-K1 Ca ag: counter-screen for M1 agonists: effect in parental CHO-K1 cells. Fluo-8 calcium fluorescence; scaled to maximal ATP response, vehicle zero. actives 0.48% (n = 360,000). activation, % at 3 µM. AID 602248, 2012; in the data active = activation above about 15%;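 also: untransfected CHO-K1 host cells lacking M1 receptor as counterscreen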
CHRM1 agonist: human M1 muscarinic receptor agonists, primary screen, Fluo-8 calcium fluorescence, CHO-K1 cells, HTS. Muscarinic acetylcholine receptor M1 (Homo sapiens), P11229. CHO-K1 hM1, agonist mode; 0% DMSO, 100% acetylcholine EC100. activation, % at 3 µM. actives 0.33% (n = 360,000);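 active = activation above the run's mean compound activation plus 3 SD, cut at about 16% in these data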;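 also: peak over basal fluorescence ratio within a 140 s kinetic read after compound addition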
Numbers without * were called inactive; . = no result shown. Rows were chosen to be rich in hits. Some 2.3% of all compounds tested hit in one or more screens of this group.

SMILES	M1 PAM parental	CHO-K1 Ca antag	CHRM1 PAM	M1 antag	CHO-K1 Ca ag	CHRM1 agonist
COc1ccccc1-c1nnc(Nc2nc3c(OC)cccc3s2)o1	18	-1	13	-2	1	-3
Cc1cc(=O)oc2c(CN3CCCC3)c(O)c(Cl)cc12	1	-5	6	-6	0	-4
O=C(c1cc(-c2ccncc2)nc2ccc(Br)cc12)N1CCN(Cc2ccc3c(c2)OCO3)CC1	-5	21	-15	43*	6	-4
CCN(CC(=O)NCc1cccs1)C(=O)CCC(=O)c1ccc(F)cc1	20	7	2	-6	0	-5
CC(C)Cc1ccc(C(C)C(=O)Nc2nccs2)cc1 (stereo unspecified)	22	8	1	-1	17*	24*
COc1ccccc1C(=O)Nc1ccc2c(c1)n(C)c(=O)n2C	-1	-7	14	-16	1	-3
CCOc1ccc(CCN2C(=O)C(=O)N([C@@H](Cc3ccccc3)CN3CCC[C@H]3CN3C(=O)C(=O)NC[C@@H]3Cc3ccccc3)C[C@@H]2CC(C)C)cc1	-9	4	.	.	0	.
Cc1ccc(C(=O)Nc2ccc(N3CCN(C(=O)c4cccs4)CC3)cc2)c(Cl)c1	13	-16	1	6	3	-3
CCOC(=O)Cc1csc(NC(=O)Nc2ccc(OC(F)(F)F)cc2)n1	-15	34*	-17	41*	10	5
CCOC(=O)C1CCCN(CCc2ccccc2)C1 (stereo unspecified)	6	-5	-12	49*	1	18*
COc1ccc2c(c1)c(C(C)=O)c(C)n2C	14	3	7	-5	19*	4
COC(=O)c1ccc(C(=O)OC)c(NC(=O)COC(=O)C23CC4CC(CC(O)(C4)C2)C3)c1	-6	33*	-4	-7	1	-4
Fc1ccc(NC(=S)NCCN2CCOCC2)c(F)c1F	24	-22	10	-20	2	-5
CC(C)CN1CCC(=O)N(CCOc2ccccc2)CC1	-17	5	-3	15	0	2
CCCCOCCCNC(=O)C[C@@H]1C[C@@]2(C(=O)OCC)CCCC=C2N(Cc2ccc3c(c2)OCO3)C1=O	-5	5	.	.	-1	.
O=C(NCc1ccco1)Nc1ccc([N+](=O)[O-])cc1	13	-19	-8	8	6	-1
CC1CCN(CC(=O)N2CCN(c3ccccc3)CC2)CC1	11	-5	-7	-1	0	-8
CCC(c1nnnn1Cc1ccccc1)N1CCN(c2ccc(OC)cc2)CC1 (stereo unspecified)	6	-9	-2	0	0	-10
O=C(COC(=O)/C=C/c1ccccc1)NNC(=O)c1ccc([N+](=O)[O-])cc1	12	-6	7	-13	1	0
OCCCCNCc1ccc(OCc2ccccc2Cl)cc1	2	-9	-35	44*	2	-11
O=C1N=C(N2CCOCC2)S/C1=C/c1cc2c(cc1[N+](=O)[O-])OCO2	1	-4	9	-6	1	-3
COc1ccccc1CCNCc1ccc(OC)c(OCc2ccccc2)c1	-6	-17	-24	34*	20*	7
Cn1c(=O)c2c(nc(Cl)n2CC(=O)NC2(C#N)CCCCC2)n(C)c1=O	-16	11	-8	26	0	-2
COc1ccc(C(C(=O)NC2CCCC2)N(C(=O)c2ccoc2C)c2cc(C)cc(C)c2)cc1 (stereo unspecified)	1	3	5	-5	-1	-9
CC(NCC(=O)Nc1cc(S(=O)(=O)N2CCCCCC2)ccc1Cl)c1ccccc1 (stereo unspecified)	13	-12	-13	33	5	-3
COc1ccc(C(N)c2csc(Nc3cc(Oc4ccccc4)ncn3)n2)cc1 (stereo unspecified)	16	-7	-29	82*	11	2
